From PubChem BioAssay
Calls of active or inactive are those of the source. No rule for the calls is given here.

biological target: Pantothenate synthetase (Mycobacterium tuberculosis (strain ATCC 25618 / H37Rv)) (UniProt P9WIL5); assay: Recombinant Mtb pantothenate synthetase (PanC) inhibitors, coupled enzyme, confirmatory (AID 375); conditions: coupled enzyme assay; at 10 µM, hits give high values;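 also: 0% = full reaction with vehicle and 100% = no enzyme background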
Sequence (P9WIL5 whole entry, looked up): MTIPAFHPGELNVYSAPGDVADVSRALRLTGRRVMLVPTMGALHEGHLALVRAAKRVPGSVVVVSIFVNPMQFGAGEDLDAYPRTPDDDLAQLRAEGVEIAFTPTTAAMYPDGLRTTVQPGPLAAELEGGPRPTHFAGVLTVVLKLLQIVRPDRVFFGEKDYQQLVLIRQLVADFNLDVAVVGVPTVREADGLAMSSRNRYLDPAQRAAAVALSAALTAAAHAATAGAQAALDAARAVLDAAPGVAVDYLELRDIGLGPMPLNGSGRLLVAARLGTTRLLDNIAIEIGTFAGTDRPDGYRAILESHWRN

Row | Compound | inhibition
1 | O=C(Nc1ncc2c(n1)CC(c1ccccc1)CC2=O)c1ccco1 (stereo not drawn) | 3% (inactive)
2 | CSc1ccccc1NC(=O)CN(Cc1ccccc1)S(C)(=O)=O | 0% (inactive)
3 | Cc1cc(Cl)ccc1OCCCC(=O)NO | 0% (inactive)
4 | Cn1c(-c2ccc(F)cc2)cnc1NCc1ccccc1 | 0% (inactive)
5 | Cc1cc(Cl)ccc1OCCCC(=O)N1CCOCC1 | 0% (inactive)
6 | [N-]=[N+]=CC(=O)CC(c1ccccc1)N1C(=O)c2ccccc2C1=O (stereo not drawn) | 0% (inactive)
7 | CCOC(=O)N1CCC(NC(=O)CN2C(=O)CCSc3ccccc32)CC1 | 0% (inactive)
8 | CC(C)CNC(=O)C1C2C=CC(C2)C1C(=O)O (stereo not drawn) | 7% (inactive)
9 | CC(=O)NCC(=O)OC(C)C(=O)Nc1ccc(C(C)=O)cc1 (stereo not drawn) | 3% (inactive)
10 | CC1CC(NC(=O)c2cnc3n(c2=O)CCS3)CC(C)(C)C1 (stereo not drawn) | 5% (inactive)
11 | CCCC(C)c1nnc(NC(=O)C2CCCO2)s1 (stereo not drawn) | 0% (inactive)
12 | Cn1c(SCC(=O)N2CCOCC2)nnc1-c1cccc(NC(=O)c2ccccc2F)c1 | 0% (inactive)
13 | CCOc1ccc(OCC)c(NS(=O)(=O)c2ccc3c(c2)n(C)c(=O)c(=O)n3C)c1 | 3% (inactive)
14 | CCCCNC(=O)CN(C1CCCCC1)S(C)(=O)=O | 8% (inactive)
15 | O=c1oc2cc(O)ccc2c2oc3cc(O)ccc3c12 | 7% (inactive)
16 | CCOc1ccc(-c2nnc(SCC(=O)N3CCN(c4ccccc4)CC3)o2)cc1 | 0% (inactive)
17 | CCCCC(=O)Nc1ccc(NC(=O)C2CC2)nc1 | 2% (inactive)
18 | Cc1ccc(S(=O)(=O)N2CCN(C(=O)CSc3nnnn3C)C2)cc1 | 1% (inactive)
